According to the supplement of paper PMC5662767:
Counter-ions that a name gives are not always drawn.

Test system: Drosophila S2 cl14 SmoIP sensor cells
Test: normalized SmoIP GFP fluorescence (untreated unstimulated = 0%, untreated Hh-stimulated = 100%); higher = more Smo activation sensor fluorescence
Settings: compound concentration: 2 uM, 24 h
[1] = stimulation: Hh conditioned medium (+Hh)
[2] = stimulation: mock conditioned medium (-Hh)
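Also: flow cytometry read-out as median GFP intensity of gated cells, compounds added 30 min before Hh-conditioned or mock medium, mock-treated cells serving as unstimulated baseline.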

| Compound | normalized SmoIP GFP fluorescence [1] | normalized SmoIP GFP fluorescence [2] |
| --- | --- | --- |
| C=CC(=O)Nc1cc2c(Nc3ccc(F)c(Cl)c3)ncnc2cc1OCCCN1CCOCC1 [CI-1033(Canertinib)] | 109% | 13.8% |
| CC(C)OC(=O)OCOP(=O)(CO[C@H](C)Cn1cnc2c(N)ncnc21)OCOC(=O)OC(C)C [Tenofovir-Disoproxil-Fumarate] | 91.2% | 2.43% |
| CN1CCN(c2cccc(Nc3nc4c(-c5ccc(S(C)(=O)=O)cc5)cccn4n3)c2)CC1 | 92.1% | -3.39% |
| Cc1cc(C(C)Nc2ccccc2)c2nc(N3CCOCC3)cc(=O)n2c1 (stereo not drawn) | 126% | -0.265% |
| O=C1NC(=O)C(=Cc2ccc(-c3ccc(F)cc3)o2)S1 (stereo in doubt) | 102% | -2.48% |
| O=c1ncn2nc(Sc3ccc(F)cc3F)ccc2c1-c1c(Cl)cccc1Cl | 79.3% | -2.64% |
| Cc1cncc(CN2CCC(=C3c4ccc(Cl)cc4CCc4cccnc43)CC2)c1 [rupatadine-fumarate] | 112% | 3.77% |
| Cc1ccc(C(=O)c2cc(O)c(O)c([N+](=O)[O-])c2)cc1 [tolcapone] | 108% | -2.48% |
| CC(=O)S[C@@H]1CC2=CC(=O)CC[C@]2(C)[C@H]2CC[C@@]3(C)[C@@H](CC[C@@]34CCC(=O)O4)[C@H]12 [spironolactone] | 102% | -4.58% |
| CC1C(=O)OC2C(O)C34C5CC(C(C)(C)C)C36C(OC(=O)C6O)OC4(C(=O)O5)C12O (stereo not drawn) [Ginkgolide-B] | 85.5% | 0.489% |
| O=C(O)COCCN1CCN(C(c2ccccc2)c2ccc(Cl)cc2)CC1 (stereo not drawn) [Cetirizine-di-hcl] | 90.4% | -7.27% |
| COc1ccc2cc(CCC(C)=O)ccc2c1 [nabumetone] | 103% | -2.2% |
| O=C(NC[C@H](O)CO)c1ccncc1Nc1ccc(I)cc1F | 182% | 46.7% |
| CC[C@H](NC(=O)[C@H](C)NC)C(=O)N1C[C@@H](O)C[C@H]1Cc1c(-c2[nH]c3cc(F)ccc3c2C[C@@H]2C[C@H](O)CN2C(=O)[C@H](CC)NC(=O)[C@H](C)NC)[nH]c2cc(F)ccc12 | 78.2% | -2.08% |
| CC(C)C[C@H](NC(=O)[C@H](Cc1ccccc1)NC(=O)c1cnccn1)B(O)O [Bortezomib] | 70.3% | 52.4% |
| Cc1ccc(C(=O)Nc2ccc(CN3CCN(C)CC3)c(C(F)(F)F)c2)cc1C#Cc1cnc2cccnn12 | 128% | 11.3% |
| COc1cc2nc(N(C)CCCNC(=O)C3CCCO3)nc(N)c2cc1OC (stereo not drawn) [Alfuzosin-hydrochloride] | 101% | -2.42% |

| Compound | normalized SmoIP GFP fluorescence [1] | normalized SmoIP GFP fluorescence [2] |
| --- | --- | --- |
| CN1CCC(NC(=O)c2cc(-c3c(O)cc(O)cc3Oc3ccc([N+](=O)[O-])cc3)on2)CC1 | 129% | 4.56% |
| COC(=O)C1=C(C#N)NC(C)=C(C(=O)OC(C)C)C1c1cccc([N+](=O)[O-])c1 (stereo not drawn) [nilvadipine-arc029] | 110% | -17% |
| OCCn1cc(-c2ccc3c(c2)CC/C3=N\O)c(-c2ccncc2)n1 | 97.5% | 0.274% |
| Cc1c(Cn2c(C)nc3c(C(=O)O)cc(N4CCOCC4)cc32)cccc1C(F)(F)F | 108% | 0.966% |
| CO[C@H]1C[C@@H]2CC[C@@H](C)[C@@](O)(O2)C(=O)C(=O)N2CCCC[C@H]2C(=O)O[C@H]([C@H](C)C[C@@H]2CC[C@@H](OP(C)(C)=O)[C@H](OC)C2)CC(=O)[C@H](C)/C=C(\C)[C@@H](O)[C@@H](OC)C(=O)[C@H](C)C[C@H](C)/C=C/C=C/C=C/1C [Deforolimus] | 23.8% | -8.56% |
| Cc1ccc(F)c(NC(=O)Nc2ccc(-c3cccc4[nH]nc(N)c34)cc2)c1 | 115% | 0.274% |
| COc1ccc2c(c1)c(CC(=O)N1CCOCC1)c(C)n2C(=O)c1ccc(Cl)cc1 | 108% | -2.59% |
| CN(C)C/C=C/C(=O)Nc1cc2c(Nc3ccc(F)c(Cl)c3)ncnc2cc1O[C@H]1CCOC1 | 121% | 7.92% |
| COc1cc(OC)c(/C=C/S(=O)(=O)Cc2ccc(OC)c(NCC(=O)O)c2)c(OC)c1 | 79.7% | -1.34% |
| CCN(CC)CCOc1ccc(/C(=C(\Cl)c2ccccc2)c2ccccc2)cc1 [Clomifene-citrate-Serophene] | 139% | -11.6% |
| CCCC(=O)Nc1ccc(OCC(O)CNC(C)C)c(C(C)=O)c1 (stereo not drawn) [acebutolol-hcl] | 106% | -3.5% |
| COCCOC(=O)C1=C(C)NC(C)=C(C(=O)OC/C=C/c2ccccc2)C1c1cccc([N+](=O)[O-])c1 (stereo not drawn) [Cilnidipine] | 112% | 2.97% |
| Cc1nc(NC(=O)N2CCC[C@H]2C(N)=O)sc1-c1ccnc(C(C)(C)C(F)(F)F)c1 | 102% | -1.23% |
| Cn1c(=O)c2[nH]cnc2n(C)c1=O [Aminophylline(Truphylline)] | 98.8% | -6.51% |
| Cc1cn(-c2cc(NC(=O)c3ccc(C)c(Nc4nccc(-c5cccnc5)n4)c3)cc(C(F)(F)F)c2)cn1 [Nilotinib] | 104% | -4.47% |
| O=C1CN2Cc3c(ccc(Cl)c3Cl)N=C2N1 [anagrelide-hydrochloride] | 108% | -2.31% |
| Cc1cc(C2CCCCC2)n(O)c(=O)c1 [ciclopirox-ethanolamine] | 101% | -0.264% |
